Most compounds without a hit are left out; they make up all but 32% or so of the library.
CYP2C19 activ: cytochrome P450 2C19 (human) activation. P33261. recombinant CYP2C19, luciferin-H EGE luminescence; hits give high values; 0 = fully inhibited enzyme, 1 = untreated enzyme. activation factor at 5 µM. 96,000 tested, under 10 active. AID 1025;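 active means activation factor of at least 2 at 5 µM in the primary screen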;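 further: 0 = wells with 2.5 mM tranylcypromine and 1 = vehicle-only wells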
Target sequence (P33261 whole entry, looked up): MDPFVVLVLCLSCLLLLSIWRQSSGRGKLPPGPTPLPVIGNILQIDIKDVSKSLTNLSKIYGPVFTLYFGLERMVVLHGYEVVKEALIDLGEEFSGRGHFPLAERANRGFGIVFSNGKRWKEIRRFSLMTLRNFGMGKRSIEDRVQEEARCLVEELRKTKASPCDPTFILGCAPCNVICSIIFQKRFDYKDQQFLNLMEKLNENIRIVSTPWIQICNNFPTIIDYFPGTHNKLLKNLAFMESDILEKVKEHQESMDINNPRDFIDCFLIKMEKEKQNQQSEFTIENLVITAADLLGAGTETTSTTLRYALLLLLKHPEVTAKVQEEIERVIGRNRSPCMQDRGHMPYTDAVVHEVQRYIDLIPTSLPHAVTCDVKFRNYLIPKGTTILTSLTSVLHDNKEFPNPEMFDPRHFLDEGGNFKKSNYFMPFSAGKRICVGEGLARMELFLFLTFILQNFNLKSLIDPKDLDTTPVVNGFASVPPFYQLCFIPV
PostGolgi ctrl: yeast control strain growth, post-Golgi counter-screen; efflux-deficient yeast background strain, growth absorbance A615, 16 h; 5% of 98,000 active; AID 738; inhibition, % at 10 µM
CYP2C9 inhib: human CYP2C9 inhibition; P11712; CYP2C9 Supersomes, luciferin-H conversion, luminescence; inhibition, % at 5 µM; 20% of 96,000 active; AID 777;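 active means blocking of liver enzyme CYP2C9 beyond about 50% at 5 µM, limit read from the data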
CYP2C19 inh: blocks human cytochrome P450 2C19; AID 778; 21% of 96,000 active; inhibition, % at 5 µM; P33261; CYP2C19 Supersomes, luciferin-H EGE luminescence, 30 min;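 active means CYP2C19 inhibition above a set limit at 5 µM in the primary screen, cut at about 50% in these data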;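 further: plate controls were negative control wells for no effect and 2.5 mM tranylcypromine positive control for full effect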
CYP2C9 act: activators of human CYP2C9; P11712; recombinant CYP2C9, luciferin-H conversion, luminescence; hits give high values; factor 1 = untreated enzyme, 0 = blocked; activation factor at 5 µM; 1.4% of 96,000 active; AID 1024;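 active means activation factor of 2 or more for CYP2C9 at a 5 µM dose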;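 further: 0 = sulfaphenazole-blocked wells and 1 = vehicle-only wells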
PostGolgi yeast: growth inhibition of a yeast mutant, post-Golgi transport screen. post-Golgi transport phenotypic cell assay. 0.9% of 98,000 active. inhibition, % at 10 µM;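 further: yeast cells grown in 1536-well plates; yeast grown about 18 h at 30C before absorbance read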
* marks the source's active call; other numbers are inactive results; . = no result given. Unless noted, no stated cut-off is given here; in the data, active means inhibition above about 30%; inactive means the rest.

SMILES	CYP2C19 activ	PostGolgi ctrl	CYP2C9 inhib	CYP2C19 inh	CYP2C9 act	PostGolgi yeast
Brc1cc(Br)c2nc(-c3cccs3)ccc2c1	1.2	12.5	4.6	-23.8	1	-7.0
CCOC(=O)c1c(C)cccc1OCC(N)=O	.	7.0	.	.	.	3.7
O=C(c1cc2c(ccc3ccccc32)oc1=O)N1CCCC1	1	13.7	72.6*	-0.5	0.3	-4.1
COC(=O)c1cc(-c2ccccc2)sc1N	0.8	3.6	-13.8	16.9	1.1	1.0
C=CCn1c(SCC(=O)NC(=O)NCc2ccco2)nc2sc(CC)cc2c1=O	0.6	-11.3	71.2*	37.9	0.3	3.4
CCn1c(C(O)c2ccc3c(c2)OCO3)nc2ccccc21 (centres undefined)	0	-0.1	46.5	97.9*	0.5	-2.0
Cc1ccc(-c2csc3ncnc(SCC(=O)Nc4nnc(C)s4)c23)cc1	1.2	33.3*	-2.2	-17.0	1	-4.8
Cc1cc2c(c(=O)n1Cc1ccc3c(c1)OCO3)C(c1cccnc1)C(C#N)=C(N)O2 (centres undefined)	0.7	3.4	51.7*	28.5	0.5	-5.5
O=C(CCN1C(=O)c2ccccc2C1=O)Nc1ccccn1	1.2	3.2	-21.7	-16.2	1.2	5.0
Cc1ccc(N(C(=O)CNC(=O)c2ccco2)C(C(=O)NCC2CCCO2)c2ccccc2)cc1 (centres undefined)	0.1	-3.6	16.3	85.1*	0.8	-5.0
COC(=O)c1ccc(C(=O)OC)c(NC(=O)CN(c2ccc3c(c2)OCO3)S(C)(=O)=O)c1	0.1	11.0	76.1*	88.9*	0.2	6.0
O=CNCCCc1nc2ccccc2n1Cc1cccc2ccccc12	0	2.3	91.3*	97.3*	0.1	0.6
O=C(c1nn2cccnc2c1Cl)N1CCN(c2ccccc2)CC1	.	22.6	.	.	.	2.4
Cc1cccc(CC2CC(=O)N(c3ncccn3)C2=O)c1 (centres undefined)	0.9	-2.4	-0.1	7.0	1	0.2
OC1CCN(c2c3c(nc4cc(-c5ccc(F)cc5)nn24)CCC3)CC1	0.9	48.9*	49.2	6.8	0.5	1.7
CCOC(=O)C1CCN(c2ncnc3c2cnn3-c2ccccc2)CC1	0.6	9.0	34.0	35.5	0.7	-7.0
Cc1ccc(-n2c(N)c(C(=O)NCc3cccnc3)sc2=S)cc1	0.8	5.3	19.4	16.9	0.8	-2.4
CCCCCOc1ccc2oc(=O)c3c(c2c1)CCCN3C(=O)CN1CCCC(C(=O)OCC)C1 (centres undefined)	0.2	3.7	93.9*	76.1*	0.1	9.3
O=C(CCS(=O)(=O)c1ccccc1)Nc1nc2c(s1)COc1ccccc1-2	0.3	2.7	38.0	65.3*	0.6	-0.2
CCOC(=O)C1CCN(C(=O)CN(c2ccc(OC)cc2)S(=O)(=O)c2c(C)noc2C)CC1	0.8	10.0	13.7	23.1	0.9	-0.5
CCOC(=O)C(NC(=O)c1ccccc1)(Nc1cc(C)on1)C(F)(F)F (centres undefined)	0.4	10.8	39.4	62.2*	0.6	-0.8
CCCCN(C)CCCNC(=O)Cn1c(=O)sc2ccccc21	1.2	2.7	-9.4	-16.4	1.1	19.4
O=C(O)C1CC(=O)N(c2ccc(OCc3ccccc3)cc2)C1 (centres undefined)	1.2	2.3	-26.4	-18.2	1.3	-1.9
COc1cccc(CNC(=O)CSCc2cnn(-c3ccccc3)c2-n2cccc2)c1	0.1	23.4	93.8*	92.0*	0.1	-2.9
CCC1CCCCN1C(=O)CSc1nnc(CNC(=O)COc2ccc(Cl)cc2)o1 (centres undefined)	0.5	3.9	61.7*	45.3	0.4	-2.7
SMILES	CYP2C19 activ	PostGolgi ctrl	CYP2C9 inhib	CYP2C19 inh	CYP2C9 act	PostGolgi yeast
CCC(CC)c1nnc(NC(=O)Oc2ccccc2)s1	0.9	-10.1	56.4*	5.0	0.4	-8.3
CCOP(=O)(c1ccccc1)c1nc(-c2ccc(F)cc2)oc1N1CCCCC1 (centres undefined)	0.8	32.3*	29.9	18.1	0.7	-1.8
Nc1cccc(NC(=O)c2cccs2)c1	1.1	8.5	2.4	-8.5	1	-6.1
CN(c1ncc(C(F)(F)F)cc1Cl)n1cc(C(=O)O)c2ccccc2c1=O	1.1	23.1	19.3	-8.7	0.8	-0.1
O=C(CN1CCN(c2ccc(F)cc2)CC1)N1CCC(Cc2ccccc2)CC1	0.5	31.0*	69.3*	54.4*	0.3	2.4
C=CCN1C(c2ccccc2)=CS/C1=C(\C#N)c1nnc2n1CCCCC2	0.2	15.4	27.2	83.1*	0.7	3.4
O=S(=O)(c1ccc2c(c1)OCCO2)N1CCC(n2nnc3cc(F)ccc32)CC1	.	21.0	.	.	.	-0.8
COC(=O)c1ccccc1NC(=O)CN1C(=O)CSC1=O	1	11.7	-7.5	1.0	1.1	-1.0
CC(=O)Nc1cnn(Cc2ccc(Br)cc2)c1	0.3	7.5	22.9	66.4*	0.8	21.0
CCOC1(OCC)N=C(N)C2(C#N)C(c3ccc(NC(C)=O)cc3)C12C#N (centres undefined)	0.9	17.1	87.7*	8.7	0.1	5.8
CN(C)c1ccc(NC(=O)CSCc2nc3c(nnn3Cc3ccc(F)cc3)c(=O)[nH]2)cc1	0.6	4.8	59.4*	44.1	0.4	-8.7
CCC(Oc1ccccc1)C(=O)Nc1ccccc1OC (centres undefined)	0.6	31.1*	3.5	38.0	1	-1.1
N#CCCN1CCN(C(=S)c2ccc(-c3ccc(Cl)c(Cl)c3)o2)CC1	0.5	32.8*	61.3*	47.2	0.4	7.6
O=C1C(Cl)=C(N2CCN(Cc3ccccc3)CC2)C(=O)N1c1ccccc1	1.1	18.2	5.9	-6.0	0.9	-8.0
O=S(=O)(NCC(c1cccnc1)N1CCN(c2ccccc2F)CC1)c1cccs1 (centres undefined)	0.1	34.7*	66.3*	85.8*	0.3	61.7*
COc1ccc(C)cc1-n1c(N)c(C#N)c(C#N)c1-c1ccc(OC)c(OC)c1OC	0.7	12.4	50.5*	25.9	0.5	-7.3
CCc1ccc(CC)c(S(=O)(=O)Nc2ccc(O)c(C(=O)O)c2)c1	0.9	4.2	76.9*	6.0	0.2	10.6
CCC(C(=O)NCCN1CCN(C)CC1)n1c(C)c2cnn(-c3ccccc3)c(=O)c2c1C (centres undefined)	0.8	1.6	19.1	20.2	0.8	4.2
COc1ccccc1C(=O)Nc1ccc(S(=O)(=O)N2CCOCC2)cc1	0.8	9.7	-417.9	16.2	5.2*	11.8
CC(C)OC(=O)CSc1nnc(-c2ccc(Cl)cc2)n1N	0.5	-6.7	4.5	47.3	1	34.9*
CC(=O)Nc1cccc(NC(=O)CCn2c(=O)sc3ccccc32)c1	0.9	-6.1	31.4	14.9	0.7	-2.8
CCN(CC)CCCN(C(=O)c1cccs1)c1nc(-c2ccc(OC)cc2)cs1	0.6	9.3	24.1	37.2	0.8	7.9
